# The list is not random: actives were taken first. Their share in the collection is about 0.99%.
# BLM helicase inh = inhibitors of human Bloom syndrome helicase BLM; P54132; recombinant BLM DNA unwinding, fluorescence dequenching; Potency, µM (top dose mostly 56.1 µM), for the others: top-dose activity change, negative = inhibition, most hits filed as inhibitors; 350,000 compounds, 0.2% hits;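 further: plate controls were vehicle for no effect and no enzyme for full effect; nearly all actives have a fitted effect of over 35% in size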
# WRN inhibitor = blocks human WRN helicase; AID 651768; Potency, µM (series often up to 114 µM), for inactives: top-dose activity change, negative = inhibition, most hits filed as inhibitors; WRN helicase unwinding, fluorescent forked duplex, kinetic; 360,000 compounds, 0.46% hits; Q14191; further: nearly all actives have a fitted effect of over 55% in size
#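 WRN at 20 nM final preincubated with compound 15 min at room temperature; reaction started with 100 nM fluorophore/quencher forked duplex oligonucleotide and 2 mM ATP final. Unwinding followed kinetically by red fluorescence (ex 525, em 598 nm).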
# FEN1 inhibitor = inhibitors of human flap endonuclease 1 | P39748 | Recombinant FEN1 flap cleavage, fluorescence, 15 min | Potency, µM (series often up to 114 µM), inactives show at the top dose activity change, negative = inhibition, hits mostly inhibitors | 390,000 compounds, 0.35% hits | AID 588795; further: nearly all actives have a fitted effect of over 65% in size
# Target sequence (P39748 whole entry, looked up): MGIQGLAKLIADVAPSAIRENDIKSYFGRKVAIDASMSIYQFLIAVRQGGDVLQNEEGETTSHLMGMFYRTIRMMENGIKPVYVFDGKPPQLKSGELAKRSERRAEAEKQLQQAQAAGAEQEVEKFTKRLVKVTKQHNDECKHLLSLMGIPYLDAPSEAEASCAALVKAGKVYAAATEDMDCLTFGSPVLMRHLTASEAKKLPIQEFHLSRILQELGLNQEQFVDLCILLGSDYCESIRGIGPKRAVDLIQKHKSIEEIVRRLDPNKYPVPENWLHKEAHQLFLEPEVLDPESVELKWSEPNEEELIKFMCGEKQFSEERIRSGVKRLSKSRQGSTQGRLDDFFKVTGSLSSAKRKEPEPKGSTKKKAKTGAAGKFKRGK
#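 Recombinant FEN1 (10 nM) was preincubated with pin-transferred compounds for 15 min at room temperature, then flap DNA substrate (50 nM final) was added. Plates were read at 0 and 15 min, and normalized concentration–response data were fitted to a four-parameter Hill equation.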
# RECQ1 inh = inhibitors of human RECQ1 DNA helicase. Potency, µM (series often up to 57.3 µM), without a hit: at the highest dose activity, negative = inhibition, most hits filed as inhibitors. 240,000 compounds, 0.54% hits. RECQ1 DNA unwinding, red fluorescence kinetic read. AID 2549;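 further: plate controls were vehicle for no effect and no enzyme for full effect; nearly all actives have a fitted effect of over 30% in size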
#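 RECQ1T1 50 nM; forked duplex (20 bp + 30-nt ss tails) 200 nM, ATP 2 mM final; pH 8.0, 2 mM MgCl2, 2.5 ug/ml poly(dI-dC); 15 min compound preincubation; discontinuous kinetic read over 2 h at RT.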
# L3MBTL1 block = L3MBTL1 (human) inhibition | Q9Y468 | AlphaScreen L3MBTL1–H3K9me1 peptide binding | Potency, µM (top dose mostly 57.1 µM), for the others: top-dose activity, negative = inhibition, actives largely listed as inhibitors | 230,000 compounds, 0.66% hits | AID 485360; further: nearly all actives have a fitted effect of over 60% in size
#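 Read-out is AlphaScreen signal from streptavidin donor and nickel chelate acceptor beads (10 ug/mL final each) bridging L3MBTL1 (50 nM) and biotinylated K9-monomethylated H3(1-15) peptide (75 nM), after 30 min compound exposure at room temperature.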
# Active calls of the source: *; i = inactive; ? = inconclusive; . = no result given; [ ] = remark or other dose. The call rests on the fitted dose curve; in most records, active means well fitted curve in the direction sought with a large enough effect; inconclusive means small, poorly fitted or top-dose-only effect, or another doubt; inactive means no such curve, though single readings can be large; an effect the other way counts as inactive or inconclusive. Unless noted, on the % scale 0 is the no-effect control and ±100 the full control effect; potency means the concentration at half of the fitted maximal effect.
SMILES,BLM helicase inh,WRN inhibitor,FEN1 inhibitor,RECQ1 inh,L3MBTL1 block
O=C(CCN1C(=O)/C(=C/C=C/c2ccccc2)SC1=S)Nc1ccccn1,1%,-9%,0%,-6%,.
CCOc1ccc(N=Nc2cc(C(C)C)ccc2O)cc1,0%,-2%,-4%,-8%,28µM*
COc1ccc(OC)c(C2/C(=C(/O)c3ccccc3)C(=O)C(=O)N2Cc2ccco2)c1 (centres undefined),4%,-1%[57.1 µM],45µM*,-2%,4%
CN(C)c1ccc(/C=C/C(=O)c2cc(Cl)ccc2O)cc1,-24%,50µM*,-34%,-7%,32µM*
CC(CNC(=O)CCCn1ncn2c(cc3occc32)c1=O)c1ccccc1 (centres undefined),2%,-2%,15%,.,.
CCCCn1c(NC(=S)Nc2ccccc2)nc2ccccc21,-7%,-15%,-9%,-2%,18µM*
C/C(CC(=O)N1CCN(C=O)CC1)=N\NC(=O)c1cc2ccccc2cc1O,-8%,?,-2%,28µM*,9%
N#Cc1c(SCC(=O)N2CCCCC2)nsc1SCC(=O)N1CCCCC1,-3%,-4%,-7%,-4%,.
Cc1cc(C)c(-c2cc(NC(=O)CSc3n[nH]c(N)n3)n(-c3ccccc3)n2)cc1C,-9%,-14%,3%,-11%,.
Cc1nn(-c2ccccn2)c2c1C(=O)C(Br)CC2 (centres undefined),-8%,56µM*,-5%,i,.
COc1ccc2ccc3c(c2c1)N=C[C@]1(O3)N(C)c2ccccc2C1(C)C,-12%,11µM*,?,-10%,0%
COc1cc(/C=C2/C(=O)NN(c3ccc(Cl)c(Cl)c3)C2=O)cc([N+](=O)[O-])c1O,0%,50µM*,?,.,.
COc1ncnc(OC)c1S(=O)(=O)NCc1ccccc1,2%,4%,-1%,.,.
CC(=O)Nc1nc2ccccc2n1CCOc1ccccc1,0%,1%,2%,i,-29%[11.4 µM]
COc1ccc(CCNC(=O)CCc2c(C)nc3cc(-c4ccc(Cl)cc4)nn3c2C)c(OC)c1,0%,.,2%,.,.
Cc1c(NC(=O)CN2CCCc3ccccc32)c(=O)n(-c2ccccc2)n1C,-6%,4%,-2%,-9%,5%
CC1Cc2ccccc2N1C(=O)COC(=O)c1ccc(O)cc1 (centres undefined),-5%,7%,-5%,i,4%
O=C(CN(c1cccc([N+](=O)[O-])c1)S(=O)(=O)c1ccccc1)NCc1ccccc1,-1%,-1%,5%,-8%,-11%
COc1ccc(/C=C2\SC(=O)N(CC(=O)NNC(=O)c3ccccc3O)C2=O)cc1OC,-5%,-23%,0%,-10%,1%
Cc1ccnc2c1ccc1c(C)ccnc12,.,5%,25µM*,.,-86%
O=C(C1CCCN(Cc2cccnc2)C1)N1CCCCC1 (centres undefined),10%,-14%,-7%,-9%,-4%
CCSc1cc(N2CCCC2)nc(-c2ccc(C)cc2)n1,-1%,0%,89µM*,-4%,50%
O=[N+]([O-])c1ccccc1NC(=S)N/N=C/c1ccc(O)c(O)c1,-17%,11µM*,-27%,?,?
O=C(O)CCCCCN1C(=O)/C(=C/c2cn(-c3ccccc3)nc2-c2cccs2)SC1=S,.,?,-9%,.,.
CC1(C)CC(=O)C(N=Nc2cc(S(=O)(=O)N3CCOCC3)ccc2Cl)=C(O)C1,-18%,-5%,16%,-9%,32µM*
O=c1cc(-c2ccccc2)oc2ccc(O)cc12,-8%,3%,?,-8%,8%
COC(=O)c1cc(NS(=O)(=O)c2ccc(F)cc2)ccc1N1CCOCC1,0%,-2%,-1%,-3%,2%
N#Cc1cnn(-c2nc(SCc3ccccc3)nc3sc4c(c23)CCCC4)c1N,-7%,-1%,-3%,7.9µM*,4%
COc1cc(OC)c(/C=C/c2cc(/C=C/c3c(OC)cc(OC)cc3OC)[n+](C)c3ccccc23)c(OC)c1,.,.,14µM*,.,.

# Compound activity: PubChem BioAssay, National Center for Advancing Translational Sciences (NCATS)
